Source: PubChem (National Center for Advancing Translational Sciences (NCATS))
MARV entry inh: blocks Marburg virus binding to or entry into cells; Potency, µM (top dose mostly 37.8 µM), for inactives: at the highest dose activity change, negative = inhibition, most hits filed as inhibitors; Marburg virus pseudotyped entry inhibition, cell reporter; hit rate 1.8% among 300,000; calls by dose curve; tested in HEK293 cells
FMDV inh: foot and mouth disease virus antiviral activity | FMDV antiviral cell-based qHTS | hit rate 1.2% among 410,000 | Potency, µM (top dose mostly 57.9 µM), for inactives: at the highest dose activity change, negative = inhibition, usual class: inhibitors; calls by dose curve; tested in HEK293T cells; also: read-out not given here; nearly all actives have a fitted effect of over 45% in size
Lassa entry inh: blocks Lassa virus binding to or entry into cells. Potency, µM (doses to about 37.9 µM), without a hit: at the top dose activity change, negative = inhibition, actives largely listed as inhibitors. hit rate 1.2% among 300,000. Lassa virus pseudotype entry inhibition, cell reporter; calls by dose curve; tested in HEK293 cells; also: nearly all actives have a fitted effect of over 50% in size
Vaccinia Venus: vaccinia inhibition (Venus reporter). Vaccinia virus Venus reporter expression, fluorescence. AID 720580. Potency, µM (series often up to 36.5 µM), without a hit: at the highest dose activity change, negative = inhibition, actives largely listed as inhibitors. hit rate 0.46% among 330,000; calls by dose curve; tested in A549 cells; also: nearly all actives have a fitted effect of over 30% in size
HCV inhibitor: inhibitors of hepatitis C virus infection; hit rate 3.4% among 340,000; Potency, µM (series often up to 41.8 µM), for inactives: at the top dose activity change, negative = inhibition, usual class: inhibitors; AID 651820; Huh7.5.1 HCVcc-Cre infection, luciferase reporter, 44 h; active = well fitted inhibition curve with a large enough effect; inconclusive = small, poorly fitted or top-dose-only effect, or another doubt; inactive = no such curve, though single readings can be large or run the other way
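Infectious HCVcc-Cre (~0.5 moi) was added to cells just after compound, with cells seeded 4 h earlier at 1,000 per well. Luciferase activity after 44 h culture reported infection; substrate was incubated 15 min at room temperature before reading.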
VACV mCherry inh: inhibitors of vaccinia virus infection (mCherry reporter signal) | Vaccinia virus mCherry reporter infection, fluorescence | hit rate 0.63% among 310,000 | Potency, µM (top dose mostly 36.5 µM), for inactives: top-dose activity change, negative = inhibition, actives largely listed as inhibitors; calls by dose curve; tested in A549 cells; also: nearly all actives have a fitted effect of over 35% in size
Active calls of the source: *; i = inactive; ? = inconclusive; / = not tested or not shown; [ ] = another dose, or the depositor's remark. Rows were chosen to be rich in hits. Some 5.3% of all compounds tested hit in one or more screens of this group. % is scaled to controls: 0 for no effect and ±100 for the full control effect; potency is read from the fitted curve at half-maximal effect.

SMILES	MARV entry inh	FMDV inh	Lassa entry inh	Vaccinia Venus	HCV inhibitor	VACV mCherry inh
O=C(NCC1CCCO1)C(c1ccc(F)cc1)N(C(=O)Cn1nnc(-c2ccc(F)cc2)n1)c1cccc(O)c1 (stereo not given)	10µM*	-27%	-1%	-14%	-26%	i
COc1ccc(C(=O)Oc2ccc3c(-c4ccc(OC)cc4)cc(=O)oc3c2)cc1	/	-20%	/	/	/	/
N#Cc1c(N)nc(Sc2ccc(Cl)cc2)c(C#N)c1-c1ccccc1Cl	?	28µM*	?	-29%	11µM*	?
O=C(NCC1CCCO1)C(c1ccc(F)cc1)N(Cc1ccc(F)cc1)C(=O)Cn1nnc(-c2cccs2)n1 (stereo not given)	14%	13%	0%	-19%	2.5µM*	-1%
COC(=O)C1=C(c2ccccc2OCc2ccccc2)C[C@@H]2CC[C@H]1N2C(=O)NCc1ccc(F)cc1	/	-29%	/	?	7.1µM*	0%
COc1cccc(-c2nc(N3CCN(C)CC3)c3ccccc3n2)c1O	?	8%	?	?	?	10µM*
CC(c1ccccc1)N(CCC(c1ccccc1)C1CCOC(C)(C)C1)C(=O)c1ccco1 (stereo not given)	4µM*	?	?	-9%	4%	-13%
NC1(C(=O)O)CCCc2ccc(N(CCCl)CCCl)cc21 (stereo not given)	10µM*	-3%	?	3%	?	-17%
COc1ccc2c(c1O)-c1cccc3c1C(C2)N(C)CC3 (stereo not given)	1µM*	/	/	/	/	/
CN1C(=O)c2ccccc2Sc2ccc(NC(=O)COc3ccc(F)cc3)cc21	/	-18%	?	-20%	/	-7%
Cc1ccc(-n2c(C3CC3c3ccc(Cl)cc3)n[nH]c2=S)cc1 (stereo not given)	3%	0%	-7%	/	6%	/
CCCCN(C(=O)CSc1nn(-c2ccc(F)cc2)c(=S)s1)c1c(N)n(CCCC)c(=O)[nH]c1=O	?	-24%	-18%	-7%	?	-13%
Cc1[nH]n(-c2ccccc2)c(=O)c1/C=N/NC(=O)c1cccc(F)c1	/	-6%	/	/	11µM*	/
C#CCOc1c(Br)cc(/C=N/O)cc1OCC	8%	-27%	?	-11%	2.2µM*	/
Cc1sc2ncnc(N3CCN(CCOc4ccc(Cl)cc4)CC3)c2c1C	?	?	?	/	10µM*	/
CC(C)(C)c1ccc(Oc2ccc(N)cn2)cc1	/	?	/	/	4µM*	/
COc1ccc(-c2nc3cnc(Nc4cccc(OC)c4)nc3n(Cc3cccs3)c2=O)cc1	/	-11%	/	/	/	/
COc1ccc(-c2cnc3c(NC=O)cc(-c4ccccc4)cn23)cc1OC	/	?	/	?	/	1.3µM*
O=C(Nc1ccncc1)c1cccc(S(=O)(=O)N2CCc3ccccc32)c1	?	?	-16%	-19%	8.9µM*	-28%
O=C(c1cc(-c2ccccc2)on1)N1CCOc2ccc(CN3CCN(c4ccccn4)CC3)cc2C1	/	-1%	/	-18%	/	i
N#Cc1c(-n2ncnc2-c2ccccc2C(F)(F)F)sc2c1CCCCC2	/	0.35µM*	?	8%	/	-5%
COc1ccc(CNC(=O)c2ccc(NC(=O)N3CCSc4ncccc43)cc2)c(OC)c1	/	-18%	-12%[46.1 µM]	-4%	/	-2%
CCCCN(CC)C(=O)CSc1nc2ccccc2c(=O)n1Cc1ccco1	/	-12%	?	-26%	/	-21%
COc1ccc(Cl)cc1NC(=O)c1c(C(=O)Nc2cccc(C)c2C)sc2nc(C)cc(=O)n12	?	-15%	?	8%	/	-1%
CN(C)C(=O)c1ccc2c(c1)N(CC(=O)NCc1ccc(F)cc1)C(=O)C1CCCCN21 (stereo not given)	/	18%	3%[46.1 µM]	-19%	/	-15%
SMILES	MARV entry inh	FMDV inh	Lassa entry inh	Vaccinia Venus	HCV inhibitor	VACV mCherry inh
OC(CNCC(c1ccc(Cl)cc1Cl)c1c[nH]c2ccccc12)c1ccccc1 (stereo not given)	7.9µM*	?	?	?	?	?
CCCC(=O)NC(c1ccccc1Cl)c1c(O)ccc2ccccc12 (stereo not given)	-8%	?	?	-30%	-22%	?
COc1ccc(N2CCN(CCCNC(=O)c3cc4sccc4n3C)CC2)cc1	?	-25%	-14%	/	13µM*	/
CCOc1cc(/C=N/O)cc(Cl)c1OC	20%	-11%	4%	-11%	11µM*	/
COc1cccc([C@H]2Oc3ccc(OC)cc3C(=NOCC[C@@H]3C=C[C@H](OC(C)=O)[C@@H](COC(C)=O)O3)[C@H]2O)c1	-24%[14.2 µM]	/	?	/	/	/
COC(=O)C1=C(c2ccc(F)cc2OCc2ccccc2)C[C@@H]2CC[C@H]1N2C(=O)NCCCc1ccccc1	/	-30%	/	?	10µM*	-6%
Cc1ccc(-c2n[nH]c(=S)n2/N=C/C=C/c2ccccc2[N+](=O)[O-])cc1	7%	-8%	13µM*	-7%	18%	-20%
O=C(c1ccco1)N1CCN(c2ncnc3scc(-c4cccs4)c23)CC1	-8%	22µM*	?	/	?	/
O=C(COc1ccccc1Cc1ccccc1)Nc1cccc(S(=O)(=O)N2CCOCC2)c1	?	3%	?	-24%	?	-8%
Cc1ccc(NC(=S)Nc2cccnc2)c(S(=O)(=O)N2CCCCC2)c1	?	-19%	?	-4%	11µM*	-2%
Cc1ccc(C(Nc2ccccn2)c2ccc3cccnc3c2O)cc1 (stereo not given)	?	-9%	?	?	/	11µM*
CC(/C=C/c1ccccc1)=N\NC(N)=S	?	-8%	-18%	?	16µM*	4µM*
O=C(c1ccccc1)N1CCN(C(=O)C23CC4CC(CC(C4)C2)C3)CC1	-4%	-17%	-13%	-7%	1%	-15%
COc1ccc2c(c1)-c1nc(/N=C/c3cccc(OC)c3O)sc1CC2	?	-13%	14%	-22%	?	-8%
COc1ccccc1NC(=O)c1ccc(NC(=O)COC(=O)C(C)C)cc1	3%	-24%	24%	-10%	15%	-12%
O=C(CCl)N=c1sccn1Cc1cccc2ccccc12	/	?	/	/	3.5µM*	/
